Source: ChEMBL document CHEMBL2218924, “A broad activity screen in support of a chemogenomic map for kinase signalling research and drug discovery” (Biochem J, 2013)

What was measured:
[1] = biological target: T1, CDK9/cyclin T1 (Homo sapiens) (UniProt O60563+P50750); details: at 1 µM
[2] = biological target: T1, CDK9/cyclin T1 (Homo sapiens); details: at 10 µM
[3] = biological target: T2, Serine/threonine-protein kinase Chk1 (Homo sapiens) (UniProt O14757); details: at 1 µM
T2 sequence (whole entry): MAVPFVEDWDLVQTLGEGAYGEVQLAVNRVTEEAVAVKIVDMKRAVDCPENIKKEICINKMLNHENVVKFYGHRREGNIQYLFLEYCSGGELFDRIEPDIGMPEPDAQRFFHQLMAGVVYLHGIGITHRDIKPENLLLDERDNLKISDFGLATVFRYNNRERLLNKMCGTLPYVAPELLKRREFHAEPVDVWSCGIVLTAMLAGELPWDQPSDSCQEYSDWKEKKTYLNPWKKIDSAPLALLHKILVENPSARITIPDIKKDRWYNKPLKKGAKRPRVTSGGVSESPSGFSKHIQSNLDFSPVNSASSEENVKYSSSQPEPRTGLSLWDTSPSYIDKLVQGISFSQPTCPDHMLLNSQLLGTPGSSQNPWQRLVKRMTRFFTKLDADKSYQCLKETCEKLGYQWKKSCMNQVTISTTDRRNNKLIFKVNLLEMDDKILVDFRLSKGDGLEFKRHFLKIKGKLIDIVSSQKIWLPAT

[4] = biological target: T2, Serine/threonine-protein kinase Chk1 (Homo sapiens); details: at 10 µM
[5] = biological target: Serine/threonine-protein kinase Chk2 (Homo sapiens) (UniProt O96017); details: at 1 µM
[6] = biological target: Serine/threonine-protein kinase Chk2 (Homo sapiens) (UniProt O96017); details: at 10 µM
[7] = biological target: Casein kinase I isoform gamma-1 (Homo sapiens) (UniProt Q9HCP0); details: at 1 µM
[8] = biological target: Casein kinase I isoform gamma-1 (Homo sapiens) (UniProt Q9HCP0); details: at 10 µM
[9] = biological target: Casein kinase I isoform delta (Homo sapiens) (UniProt P48730); details: at 1 µM
[10] = biological target: Casein kinase I isoform delta (Homo sapiens) (UniProt P48730); details: at 10 µM
[11] = biological target: T3, Casein kinase II (Homo sapiens) (UniProt P67870+P68400+P19784); details: at 1 µM
[12] = biological target: T3, Casein kinase II (Homo sapiens); details: at 10 µM
[13] = biological target: Casein kinase II subunit alpha' (Homo sapiens) (UniProt P19784); details: at 1 µM
[14] = biological target: Casein kinase II subunit alpha' (Homo sapiens) (UniProt P19784); details: at 10 µM
[15] = biological target: Dual specificity protein kinase CLK2 (Homo sapiens) (UniProt P49760); details: at 1 µM
[16] = biological target: Dual specificity protein kinase CLK2 (Homo sapiens) (UniProt P49760); details: at 10 µM
[17] = biological target: Dual specificity protein kinase CLK3 (Homo sapiens) (UniProt P49761); details: at 1 µM
[18] = biological target: Dual specificity protein kinase CLK3 (Homo sapiens) (UniProt P49761); details: at 10 µM
[19] = biological target: Tyrosine-protein kinase CSK (Homo sapiens) (UniProt P41240); details: at 1 µM
[20] = biological target: Tyrosine-protein kinase CSK (Homo sapiens) (UniProt P41240); details: at 10 µM

Sequence of Tyrosine-protein kinase CSK (Homo sapiens) (P41240 2-450 limits assumed): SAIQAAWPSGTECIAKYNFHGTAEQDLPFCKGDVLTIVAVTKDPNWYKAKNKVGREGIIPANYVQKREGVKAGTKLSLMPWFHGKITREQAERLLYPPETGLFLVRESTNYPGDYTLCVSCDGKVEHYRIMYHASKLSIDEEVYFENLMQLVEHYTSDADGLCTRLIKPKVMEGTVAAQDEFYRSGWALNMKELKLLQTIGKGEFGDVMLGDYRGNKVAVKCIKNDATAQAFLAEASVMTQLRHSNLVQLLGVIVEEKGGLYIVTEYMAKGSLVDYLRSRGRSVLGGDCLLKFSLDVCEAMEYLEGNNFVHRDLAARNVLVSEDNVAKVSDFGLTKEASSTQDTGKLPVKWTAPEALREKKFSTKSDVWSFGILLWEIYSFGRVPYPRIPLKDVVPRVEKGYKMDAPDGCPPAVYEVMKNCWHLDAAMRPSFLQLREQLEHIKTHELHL
Sequence of Dual specificity protein kinase CLK2 (Homo sapiens) (P49760 whole entry, looked up): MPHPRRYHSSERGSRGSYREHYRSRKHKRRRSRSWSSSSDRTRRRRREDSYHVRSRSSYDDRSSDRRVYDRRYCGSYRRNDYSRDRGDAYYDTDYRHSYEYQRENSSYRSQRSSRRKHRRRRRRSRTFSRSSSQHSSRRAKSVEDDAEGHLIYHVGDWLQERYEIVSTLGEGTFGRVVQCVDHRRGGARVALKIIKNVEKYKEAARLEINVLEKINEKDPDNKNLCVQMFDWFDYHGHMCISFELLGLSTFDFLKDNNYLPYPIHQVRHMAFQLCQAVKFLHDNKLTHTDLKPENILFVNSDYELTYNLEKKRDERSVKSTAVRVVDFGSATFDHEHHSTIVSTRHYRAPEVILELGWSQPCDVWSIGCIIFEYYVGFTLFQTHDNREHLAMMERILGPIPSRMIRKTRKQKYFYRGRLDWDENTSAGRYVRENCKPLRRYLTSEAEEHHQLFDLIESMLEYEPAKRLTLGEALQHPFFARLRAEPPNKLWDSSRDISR
Sequence of Serine/threonine-protein kinase Chk2 (Homo sapiens) (O96017 whole entry, canonical isoform): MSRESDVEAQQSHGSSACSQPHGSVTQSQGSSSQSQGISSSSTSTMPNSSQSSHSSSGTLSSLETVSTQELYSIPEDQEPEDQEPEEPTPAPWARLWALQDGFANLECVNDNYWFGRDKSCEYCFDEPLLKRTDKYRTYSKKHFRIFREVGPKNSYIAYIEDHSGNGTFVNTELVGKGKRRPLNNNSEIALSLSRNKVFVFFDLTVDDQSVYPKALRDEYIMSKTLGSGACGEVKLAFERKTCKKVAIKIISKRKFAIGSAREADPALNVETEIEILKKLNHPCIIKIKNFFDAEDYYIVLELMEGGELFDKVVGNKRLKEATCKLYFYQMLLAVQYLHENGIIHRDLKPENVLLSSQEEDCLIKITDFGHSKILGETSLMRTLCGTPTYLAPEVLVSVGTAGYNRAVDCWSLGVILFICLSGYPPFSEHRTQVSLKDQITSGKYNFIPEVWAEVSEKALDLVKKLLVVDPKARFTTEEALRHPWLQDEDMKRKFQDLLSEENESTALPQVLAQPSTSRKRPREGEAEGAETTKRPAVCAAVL
Sequence of Dual specificity protein kinase CLK3 (Homo sapiens) (P49761 whole entry, looked up): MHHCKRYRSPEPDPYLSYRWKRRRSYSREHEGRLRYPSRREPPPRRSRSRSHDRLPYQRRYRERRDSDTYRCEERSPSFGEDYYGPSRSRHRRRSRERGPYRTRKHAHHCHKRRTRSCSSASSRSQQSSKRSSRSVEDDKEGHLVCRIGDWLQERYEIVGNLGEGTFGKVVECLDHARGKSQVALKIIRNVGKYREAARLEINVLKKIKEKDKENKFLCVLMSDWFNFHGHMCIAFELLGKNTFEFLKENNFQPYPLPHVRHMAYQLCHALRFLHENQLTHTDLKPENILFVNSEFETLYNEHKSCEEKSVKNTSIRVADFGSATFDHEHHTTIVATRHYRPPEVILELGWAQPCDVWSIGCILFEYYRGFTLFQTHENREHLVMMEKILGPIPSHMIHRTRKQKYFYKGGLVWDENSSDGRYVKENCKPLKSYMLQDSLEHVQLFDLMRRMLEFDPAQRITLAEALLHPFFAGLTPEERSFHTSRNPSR
Sequence of Casein kinase II subunit alpha' (Homo sapiens) (P19784 whole entry, looked up): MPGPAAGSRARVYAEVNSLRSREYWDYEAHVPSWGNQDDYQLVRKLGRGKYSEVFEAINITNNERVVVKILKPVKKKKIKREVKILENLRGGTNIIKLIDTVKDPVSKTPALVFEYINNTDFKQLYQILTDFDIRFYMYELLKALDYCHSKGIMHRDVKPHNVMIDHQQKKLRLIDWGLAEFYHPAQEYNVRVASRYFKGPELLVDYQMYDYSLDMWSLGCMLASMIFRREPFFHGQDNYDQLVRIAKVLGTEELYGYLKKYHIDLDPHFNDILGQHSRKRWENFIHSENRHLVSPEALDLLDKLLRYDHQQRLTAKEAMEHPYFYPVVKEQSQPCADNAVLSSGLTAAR
T3 sequence (P19784 whole entry, looked up): as above
T3 sequence (P67870 whole entry, looked up): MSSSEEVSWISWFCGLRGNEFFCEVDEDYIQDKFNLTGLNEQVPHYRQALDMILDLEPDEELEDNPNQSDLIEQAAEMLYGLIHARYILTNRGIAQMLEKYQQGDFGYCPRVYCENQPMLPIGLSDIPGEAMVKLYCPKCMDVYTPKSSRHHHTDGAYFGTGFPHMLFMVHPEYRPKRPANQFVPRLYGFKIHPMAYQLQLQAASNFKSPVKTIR
T3 sequence (P68400 whole entry, looked up): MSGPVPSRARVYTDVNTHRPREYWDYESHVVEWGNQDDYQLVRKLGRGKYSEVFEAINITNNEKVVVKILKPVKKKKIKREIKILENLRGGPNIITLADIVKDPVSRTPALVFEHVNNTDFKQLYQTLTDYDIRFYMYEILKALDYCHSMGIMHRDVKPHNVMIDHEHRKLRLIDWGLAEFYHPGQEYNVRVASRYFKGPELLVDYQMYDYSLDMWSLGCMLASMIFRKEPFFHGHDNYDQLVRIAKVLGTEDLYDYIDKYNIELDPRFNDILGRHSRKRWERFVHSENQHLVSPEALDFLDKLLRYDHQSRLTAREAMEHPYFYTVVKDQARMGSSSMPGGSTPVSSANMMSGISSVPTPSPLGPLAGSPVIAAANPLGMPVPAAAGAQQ
Sequence of Casein kinase I isoform gamma-1 (Homo sapiens) (Q9HCP0 whole entry, looked up, canonical isoform): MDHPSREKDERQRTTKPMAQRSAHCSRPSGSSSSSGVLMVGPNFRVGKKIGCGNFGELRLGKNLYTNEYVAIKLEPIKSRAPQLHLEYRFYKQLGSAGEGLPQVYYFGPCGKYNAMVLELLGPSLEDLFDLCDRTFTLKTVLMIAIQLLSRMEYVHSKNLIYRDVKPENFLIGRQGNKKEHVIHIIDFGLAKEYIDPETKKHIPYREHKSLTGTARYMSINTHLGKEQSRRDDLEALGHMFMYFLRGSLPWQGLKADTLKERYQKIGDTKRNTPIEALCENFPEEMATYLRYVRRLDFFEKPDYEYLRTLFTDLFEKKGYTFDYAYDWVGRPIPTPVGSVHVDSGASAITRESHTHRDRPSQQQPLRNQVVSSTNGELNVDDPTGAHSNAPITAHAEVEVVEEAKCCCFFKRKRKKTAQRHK
Sequence of Casein kinase I isoform delta (Homo sapiens) (P48730 whole entry, looked up, canonical isoform): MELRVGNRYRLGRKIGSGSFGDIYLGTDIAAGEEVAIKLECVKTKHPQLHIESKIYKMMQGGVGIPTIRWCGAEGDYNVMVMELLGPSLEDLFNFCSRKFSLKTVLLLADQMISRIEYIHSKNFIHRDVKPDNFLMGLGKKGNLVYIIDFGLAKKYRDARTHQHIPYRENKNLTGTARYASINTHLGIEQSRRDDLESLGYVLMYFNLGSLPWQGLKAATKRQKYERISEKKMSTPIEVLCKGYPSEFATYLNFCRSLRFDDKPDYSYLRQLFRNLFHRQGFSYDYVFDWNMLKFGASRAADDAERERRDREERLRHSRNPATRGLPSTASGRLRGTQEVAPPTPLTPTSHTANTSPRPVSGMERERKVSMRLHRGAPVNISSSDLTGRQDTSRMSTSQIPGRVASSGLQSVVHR

| Structure (SMILES) | residual activity [1] | residual activity [2] | residual activity [3] | residual activity [4] | residual activity [5] | residual activity [6] | residual activity [7] | residual activity [8] | residual activity [9] | residual activity [10] | residual activity [11] | residual activity [12] | residual activity [13] | residual activity [14] | residual activity [15] | residual activity [16] | residual activity [17] | residual activity [18] | residual activity [19] | residual activity [20] |
| --- | --- | --- | --- | --- | --- | --- | --- | --- | --- | --- | --- | --- | --- | --- | --- | --- | --- | --- | --- | --- |
| O=C1c2ccccc2-[n+]2ccc3c([nH]c4ccccc43)c21 | 86% | 92% | 94% | 87% | 77% | 75% | 98% | 81% | 79% | 77% | 87% | 71% | 104% | 85% | 114% | 103% | 79% | 72% | 86% | 88% |
| COc1cc2ncnc(Nc3ccc(NC(=O)c4ccccc4)cc3)c2cc1OC | 111% | 100% | 97% | 99% | 34% | 8% | 92% | 78% | 79% | 69% | 98% | 111% | 110% | 107% | 107% | 82% | 83% | 39% | – | 92% |
| O=[N+]([O-])c1ccc(-c2nc(-c3ccc(F)cc3)c(-c3ccncc3)[nH]2)cc1 | 103% | 24% | 102% | 92% | 97% | 84% | 75% | 88% | – | 4% | 100% | 108% | 114% | 114% | 122% | 107% | 89% | 87% | 108% | 105% |
| O=C(Nc1cccc(Nc2nccc(Nc3cccc(C(F)(F)F)c3)n2)c1)C1CC1 | 89% | 79% | 72% | 77% | 81% | 48% | 93% | 94% | 82% | 78% | 75% | 109% | 108% | 72% | 71% | 82% | 76% | 9% | 115% | 100% |
| Nc1ccc2ncnc(NCCc3ccc(Oc4ccccc4)cc3)c2c1 | 94% | 107% | 94% | 72% | 52% | 17% | 87% | 82% | 77% | 53% | 100% | 101% | 109% | 100% | 87% | 69% | 94% | 92% | 118% | 91% |
| Cc1nc2cc3nc(-c4cccs4)cnc3cc2n1C | 109% | 102% | 101% | 108% | 86% | 101% | – | 89% | 95% | 67% | 102% | 104% | 130% | 92% | 114% | 63% | 99% | 53% | 110% | 109% |
| COc1cc2ncc(-c3ccccc3)nc2cc1OC | – | – | 90% | 78% | 86% | 88% | 90% | 78% | 72% | 39% | – | – | – | – | – | – | 92% | 81% | – | 94% |
| NC(=O)c1ccc2[nH]c(-c3ccc(Oc4ccc(Cl)cc4)cc3)nc2c1 | 81% | 78% | 91% | 97% | – | – | 78% | 57% | 83% | 83% | 100% | 92% | 92% | 102% | 101% | 104% | 89% | 82% | 105% | 102% |
| COc1ccc(C(=O)Nc2sc3c(c2C(N)=O)CCCC3)cc1OC | 96% | 97% | 81% | 104% | 77% | 98% | 84% | 103% | 89% | 96% | 95% | 115% | 126% | 91% | 90% | 82% | 50% | 52% | 101% | 99% |
| CCN(CC)C(=O)c1ccc(Nc2nc(OCC3CCCCC3)c3nc[nH]c3n2)cc1 | 46% | 8% | 57% | 10% | 55% | 12% | 42% | 7% | 71% | 34% | – | – | 101% | 75% | 25% | 6% | 65% | 20% | – | 44% |
| O=C1NC(=O)/C(=C/c2ccc3c(c2)OC(F)(F)O3)S1 | 94% | 77% | 94% | 88% | 93% | 85% | 95% | 94% | 80% | 65% | 32% | 2% | 52% | 0% | 116% | 75% | 91% | 94% | 121% | 117% |
| Ic1cccc(CSc2nnc(-c3ccncc3)o2)c1 | 75% | 87% | 57% | 49% | 72% | 65% | 101% | 84% | 83% | 75% | 87% | 87% | 101% | 97% | 12% | 13% | 65% | 45% | 104% | 94% |
| CC(C)n1cnc2/c(=N/c3cccc(Cl)c3)nc(NCCO)[nH]c21 | 63% | 24% | 38% | 25% | 64% | 21% | 8% | 0% | 37% | 7% | 89% | 86% | 108% | 103% | 19% | 6% | 55% | 12% | 101% | 88% |
